The campaign covered roughly 5,500 compounds. About 2,000 (36%) were called active. Roughly 18% stayed inconclusive and do not appear here. No stated cut-off is given here; in the data, active means normalized growth mostly below about 0.91 (no sharp cut-off); inconclusive means no clear call, values can overlap the other calls; inactive means mostly above about 0.92. The list shows a part of the results.
Test: chemical genetic growth profiling, strain panel (AID 1159580);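 further: tested at 20 µM; growth read once vehicle control cultures reached saturation at 30 °C; 1 = growth at the plate median or of vehicle wells; lower values mean less growth of the strain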
Conditions: growth OD
[1] = S. cerevisiae deletion strains, locus YDR150W, strain NUM1, hits give low values
[2] = S. cerevisiae deletion strains, locus YPL055C, strain LGE1, hits give low values
[3] = S. cerevisiae deletion strains, locus YPL241C, strain CIN2, hits give low values

Measured: normalized growth

CSC(N)=NCCC[C@H](N)C(=O)O
inactive: S. cerevisiae deletion strains, locus YAL040C, strain CLN3, hits give low values 1.1 | S. cerevisiae deletion strains, locus YCL061C, strain MRC1 (second series), hits give low values 1.01 | [1] 1.02 | S. cerevisiae deletion strains, locus YDR363W, strain ESC2, hits give low values 0.997 | S. cerevisiae deletion strains, locus YER002W, strain NOP16, hits give low values 1.02 | S. cerevisiae deletion strains, locus YMR307W, strain GAS1, hits give low values 1 | S. cerevisiae deletion strains, locus YNL175C, strain NOP13, hits give low values 1.01 | S. cerevisiae deletion strains, locus YNL197C, strain WHI3, hits give low values 1 | S. cerevisiae deletion strains, locus YNL224C, strain SQS1, hits give low values 1 | S. cerevisiae deletion strains, locus YOR083W, strain WHI5 (second series), hits give low values 1 | [2] 1 | [3] 1.01

COc1ccc(OC)c(S(=O)(=O)N2CCc3cc(OC)c(OC)cc3C2C)c1 (stereo unspecified)
inactive: S. cerevisiae deletion strains, locus YAL013W, strain DEP1, hits give low values 1 | S. cerevisiae deletion strains, locus YBR229C, strain ROT2, hits give low values 0.998 | S. cerevisiae deletion strains, locus YCL061C, strain MRC1, hits give low values 0.994 | S. cerevisiae deletion strains, locus YDL101C, strain DUN1, hits give low values 0.972 | S. cerevisiae deletion strains, locus YDL134C, strain PPH21, hits give low values 0.992 | [1] 0.909 | S. cerevisiae deletion strains, locus YEL061C, strain CIN8, hits give low values 0.998 | S. cerevisiae deletion strains, locus YGR078C, strain PAC10, hits give low values 0.99 | S. cerevisiae deletion strains, locus YHR030C, strain SLT2, hits give low values 0.996 | S. cerevisiae deletion strains, locus YHR087W, strain rtc3, hits give low values 1.03 | S. cerevisiae deletion strains, locus YJL187C, strain SWE1, hits give low values 1.01 | S. cerevisiae deletion strains, locus YJR043C, strain POL32, hits give low values 0.973 | S. cerevisiae deletion strains, locus YJR075W, strain HOC1, hits give low values 0.999 | S. cerevisiae deletion strains, locus YKL190W, strain CNB1, hits give low values 0.984 | S. cerevisiae deletion strains, locus YLR039C, strain RIC1, hits give low values 0.948 | S. cerevisiae deletion strains, locus YLR058C, strain SHM2 (second series), hits give low values 1.02 | S. cerevisiae deletion strains, locus YLR085C, strain ARP6, hits give low values 1.02 | S. cerevisiae deletion strains, locus YLR262C, strain YPT6, hits give low values 1.02 | S. cerevisiae deletion strains, locus YML094W, strain GIM5, hits give low values 1.03 | S. cerevisiae deletion strains, locus YMR219W, strain ESC1, hits give low values 1 | S. cerevisiae deletion strains, locus YMR263W, strain SAP30, hits give low values 1.01 | S. cerevisiae deletion strains, locus YNL153C, strain GIM3, hits give low values 0.994 | S. cerevisiae deletion strains, locus YNL298W, strain CLA4 (second series), hits give low values 0.993 | S. cerevisiae deletion strains, locus YNL322C, strain KRE1, hits give low values 1 | S. cerevisiae deletion strains, locus YNR030W, strain Alg12, hits give low values 1 | [2] 1.02 | [3] 0.996 | S. cerevisiae deletion strains, locus YPR135W, strain CTF4, hits give low values 0.947 | S. cerevisiae strains, strain wild type, hits give low values 0.972

Reference: PubChem BioAssay AID1159580 (chemical genetic matrix, 2015)
